Test results as given in PubChem BioAssay AID2129 (The Scripps Research Institute Molecular Screening Center, 2009).
Among all 320,000 compounds or so, about 2,200 (0.69%) were called active.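 The calls were made as follows: active = inhibition above the mean of all tested compounds plus 3 SD, cutoff set per campaign (cut at about 30% in these data); inactive = the rest.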 The sample as a whole holds a higher share of actives than the screen did.

The compounds below were run against Bcl-2-like protein 1 (Homo sapiens) (UniProt Q07817) (assay: inhibitors of human Bcl-xL, primary screen, biochemical, fluorescence polarization, HTS (AID 2129;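 also: 0% = DMSO wells and 100% = unlabeled Bim-BH3 peptide competitor; inhibitors lower millipolarization by displacing the labeled peptide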)). Settings: GST-Bcl-xL / FITC-Bim BH3 peptide fluorescence polarization; at 10.9 µM; active compounds read high.
Bcl-2-like protein 1 (Homo sapiens), sequence (Q07817 whole entry, looked up): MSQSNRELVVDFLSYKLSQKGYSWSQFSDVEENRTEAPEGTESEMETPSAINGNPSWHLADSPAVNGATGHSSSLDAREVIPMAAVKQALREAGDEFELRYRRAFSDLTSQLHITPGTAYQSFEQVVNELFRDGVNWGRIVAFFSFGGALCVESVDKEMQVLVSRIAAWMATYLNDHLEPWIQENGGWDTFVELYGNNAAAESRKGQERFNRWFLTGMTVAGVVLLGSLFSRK

inhibition, active:
CCCn1c(C2CCCN2c2nc(-c3ccc(C)cc3)cs2)nc2cc(Cl)c(N3CCCCC3)cc21 (stereo unspecified) 76.7%, O=C(COC(=O)Cn1cnc2ccccc21)Nc1cccc2c1C(=O)c1ccccc1C2=O 137%, COc1cc([C@H](Cc2ccccc2)NC(C)=O)oc(=O)c1 48.2%, COc1ccc(Nc2nc(-c3cccnc3)nc3ccccc23)cn1 118%, Cc1c(-c2ccccc2)cn2c1-c1ccc(C)n1CC2 31.6%, Cc1nnc(NC(=O)/C=C/c2ccco2)s1 39.6%, CCOC(=O)c1c(C)oc2cc(Sc3ccccc3)c(O)c(O)c12 39%, CCCn1c(O)c(CN2CCCC(C)C2)c(C)c(C#N)c1=O (stereo unspecified) 53.4%, COc1ccc(-c2nc(CS(=O)CC(=O)NCc3ccccn3)c(C)o2)cc1 (stereo unspecified) 95.6%, Cc1cc2ccccc2n1CCC(=O)O 52.5%, O=c1[nH]c2ccccc2n2c(-c3ccccc3)nnc12 43%, N#CC1=C(N)C(C#N)(C#N)[C@H](c2ccsc2)[C@H]2COCC=C12 37.8%, N#Cc1c(N2CCCCC2)nc(N)c2c(N)nc(SCC(=O)O)cc12 34.7%, Cc1ccc(C(=O)N/N=C\c2cc(Br)c(Br)o2)cn1 39.1%, O=C(C[n+]1cc(Br)cc2ccccc21)c1ccc(F)cc1 62.8%, O=C(c1ccc(F)c(S(=O)(=O)N2CCOCC2)c1)N(CCc1ccccc1)Cc1ccccc1 31.7%, Cc1cc2oc3ccc(NCCC4CCCN4C)cc3c(=O)c2cc1C (stereo unspecified) 40.9%, COCCN1C=C2C(=O)C(C)(OC(=O)C3CCCC3)C(=O)C=C2C=C1c1ccsc1 (stereo unspecified) 34.2%, CC(NC(=O)CSc1nc2c(cc1C#N)CN(C)CC2)c1ccccc1 (stereo unspecified) 36.7%

inhibition, inactive:
CC1CCCCC1NC(=O)/C(C#N)=C/C=C/c1ccccc1[N+](=O)[O-] (stereo unspecified) 7.36%, CCOc1cc(NC(=S)NCCCOC)c(OCC)cc1NC(=O)c1ccco1 1.13%, Cc1cccc[n+]1CC(=O)c1ccccc1 2.8%, O=C(/C(=C/c1cccc(Cl)c1)c1nc2ccccc2[nH]1)c1ccccc1 -0.83%, CCOc1cc(/C=C/C(=O)OCC(=O)NCCN2C(=O)CSC2=O)ccc1OCC(C)C -5%, Cc1ccnc(NC(=O)CNC(=O)c2ccccc2)c1 -1.9%, Cc1ccc(NC(=O)C2CC2c2ccccc2)cc1 (stereo unspecified) 2.22%, Cc1ccc(C(=O)N/N=C/c2cccc3ccccc23)cn1 0.59%, O=C1c2ccccc2C(=O)c2c1cccc2N1CCN(C/C=C/c2ccccc2)CC1 20.9%, Nc1nc(NCC(=O)O)nc(N2CCCCCC2)c1[N+](=O)[O-] -0.96%, CC(C)OC(=O)CN1C(=O)C(=O)c2ccccc21 10.2%, COc1ccc(S(=O)(=O)N(C)CC(=O)NCCCN2CCOCC2)cc1Cl -0.96%, COc1cc2nc(CN(C)Cc3ccc(F)cc3)[nH]c(=O)c2cc1OC -1.08%, CC(C)(C)n1ncc2c(=O)n(Cc3ccc(Cl)cc3)cnc21 4.43%, O=C(Nc1ccccc1C(=O)NCCCn1ccnc1)c1ccc(Cl)cc1Cl 9.41%, O=C(NCCc1ccccn1)c1cc(-c2ccc(Cl)cc2)nc2ccccc12 -6.46%, Cc1ccccc1N1C(=O)C2ON(c3ccccc3)C(c3ccncc3)C2C1=O (stereo unspecified) 4.04%, CCCc1cc(=O)[nH]c(SCC(=O)N2CCN(S(=O)(=O)c3ccc(C)cc3C)CC2)n1 3.73%, Cc1cc(N2CCN(S(=O)(=O)c3ccc(C)c(C)c3)CC2)c2ccccc2n1 1.43%, COc1ccccc1CCNC(=O)c1c(C)nn(CC(C)C)c1Cl 3.1%, O=C(CSc1nnc(SCc2ccc(Cl)cc2)s1)N/N=C/c1ccccc1Cl -6.66%, COc1ccc(S(=O)(=O)Nc2cc(C)on2)cc1NC(C)=O 3.59%, O=C(O)CC(c1ccccc1F)N1Cc2ccccc2C1=O (stereo unspecified) -0.17%, Cc1ccc(OCCCC(=O)Nc2ccc3c(c2)OCCO3)cc1 -5.28%, O=C(COc1ccc(Cl)cc1)NCCS(=O)(=O)N1CCN(c2ccc(F)cc2)CC1 5.68%, O=C1CCCN1CCCNC(=S)Nc1ccc(F)c(Cl)c1 5.5%, COc1ccc(OCC(O)CN(C)C(=O)C(C)Oc2ccccc2)cc1 (stereo unspecified) -1.74%, Oc1ccc(-c2onc3ccc(Cl)cc23)cc1 3.11%, COc1ccc(CNc2nc3c(c(=O)[nH]c(=O)n3C)n2Cc2ccccc2)cc1 2.21%, O=C(O)CC/C(=N\NC(=O)c1ccc(F)cc1)c1ccc(Br)cc1 2.98%, O=c1[nH]c(-c2ccccc2)c(-c2ccccc2)[nH]1 1.54%, Cc1ccc(Cc2cnc(NC(=O)/C(C#N)=C/c3ccc(-c4cccc([N+](=O)[O-])c4)o3)s2)cc1 1.29%, CC(=O)N1c2ccc(S(=O)(=O)N3CCC(C(=O)NC4CCCC(C)C4C)CC3)cc2CC1C (stereo unspecified) 0.13%, COc1ccc(C(=O)N2CCCC(C(=O)c3ccccc3OC)C2)cc1OC (stereo unspecified) 2.42%, Cc1cc(NC(=O)CSc2nc3c(cc2C#N)CCCCC3)no1 0.61%, CC(CCc1ccccc1)NCC(O)c1cccc([N+](=O)[O-])c1 (stereo unspecified) 1.94%, O=C(CSc1n[nH]c(-c2cccnc2)n1)Nc1ccc(Cl)cc1 2.31%, COc1ccccc1/C=C/C=N/n1c(-c2ccc(Cl)cc2Cl)n[nH]c1=S -7.95%, CCSc1nc2sc3c(c2c(=O)[nH]1)CC(C)(C)OC3 4.34%, COc1ccc(NS(=O)(=O)c2ccc(F)cc2F)cn1 3.96%, O=C(C1CC(=O)N(C2CCCCC2)C1)N1CCN(c2ccccc2)CC1 (stereo unspecified) 3.83%, O=C(Oc1cccc(O)c1)C1CCCCC1 1.38%, CCOC(=O)c1cc2c(=O)n3ccccc3nc2n(CC(C)C)c1=NC(=O)c1c(-c2c(F)cccc2Cl)noc1C 3.3%, CC(=O)N1CCc2c(sc(NC(=O)CCS(=O)(=O)c3ccc(C)cc3)c2C(N)=O)C1 6.13%, COc1ccc(CNC(=O)c2c[nH]c3c(OC)cc(OC)cc3c2=O)cc1 1.75%, CN(CCO)S(=O)(=O)c1ccc2c(c1)C(=O)c1cc(S(=O)(=O)N(C)CCO)ccc1-2 1.55%, Cc1cc2ccccc2n1CCNC(=O)COc1ccc2ccccc2c1 4.61%, COc1ccc(CN2CCCC(N3CCc4ccccc4C3)C2)c(O)c1 (stereo unspecified) -3.09%, CCCn1c(C2CCCN2c2nc(-c3ccc(OC)cc3)cs2)nc2ccccc21 (stereo unspecified) 7.05%, C/C(CC(=O)NC(C)c1ccccc1)=N\NC(N)=S (stereo unspecified) 4.39%, CC1=C(C(=O)N(C)C)C(c2ccccc2OC(F)F)NC(=O)N1 (stereo unspecified) 3.23%, Cc1ccccc1NC(=O)Cc1nc(COC(=O)c2ccc(C(F)(F)F)cc2)cs1 -1.31%, O=C(Nn1c(SCc2ccc([N+](=O)[O-])cc2)nc2ccccc2c1=O)c1ccc(F)cc1 -2.84%, CCCCCCn1c(CN2CCCC(C)C2)nc2c1c(=O)n(C)c(=O)n2C (stereo unspecified) -0.05%, Cc1ccc(CNC(=O)CC(NC(=O)c2ccccc2)c2ccccc2)cc1 (stereo unspecified) -7.73%, C=CCN1C=C2C(=O)C(C)(OC(=O)CCc3ccccc3)C(=O)C=C2C=C1c1ccc(C#N)cc1 (stereo unspecified) 26.4%, COc1cc(CN(C)Cc2nc3cc(C(F)(F)F)ccc3c(=O)[nH]2)ccc1OC(F)F -2.06%, O=C(O)/C=C/c1ccc(S(=O)(=O)N2CCCCCC2)cc1 -3.18%, CN1C(C)(C)CC(NC(=O)CCC(=O)NC2CC(C)(C)N(C)C(C)(C)C2)CC1(C)C 2.66%, NNC(=O)c1oc2nc(-c3ccccc3)cc(-c3ccco3)c2c1N -35.7%, C=CCn1c(SCCOc2ccc(OC)cc2)nnc1C(NC(=O)c1ccc(OC)cc1)C(C)C (stereo unspecified) 4.55%, Oc1[nH]c2ccc(Br)cc2c1N=Nc1nn[nH]n1 1.22%, Cc1ccc(NC2CCCN(C(=O)CCC3(C)CC3)C2)cc1C (stereo unspecified) 4.16%, CC1(C)CCc2nc(SCc3ccccc3)c(C#N)cc2C1 4.14%, COc1ccc(OC)c(CCNC(=O)CCn2ccc3cc(S(=O)(=O)N4CCCC4)ccc32)c1 0.09%, O=C(NCCSCc1ccccc1)c1ccc(Cl)c(S(=O)(=O)N2CCOCC2)c1 1.38%, CSCCC(NC(=O)c1ccco1)C(=O)OCC(=O)Nc1ncc(Cl)c(C)c1Cl (stereo unspecified) 17.7%, N#C/C(=C(/O)COC(=O)COc1ccc(Cl)cc1)c1nc2ccccc2[nH]1 -9.4%, CS(=O)(=O)N(CC(=O)NCc1ccco1)c1ccc2c(c1)OCO2 5.67%, Cc1ccc(NS(=O)(=O)c2ccc3c(c2)NC(=O)CO3)cc1 0.04%, O=C(N/N=C\c1cc(Br)c(Br)o1)C1COc2ccccc2O1 (stereo unspecified) 8.03%, Fc1c(F)c(C(F)(F)F)c(F)c(F)c1N1CCN(c2ccc3nnc(C(F)(F)F)n3n2)CC1 3.95%
